# From PubChem BioAssay (NCI)
# The panel holds about 83,000 compounds, 20% with a hit somewhere; the sample as a whole holds those more often.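 Negative percent growth values reflect cell death: -40 means 40% of the cells present at the start died, and -100 means all died.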 Active and inactive are the calls of the source. The calls were made as follows: active = growth percent below 10; inactive = the rest.
# Tested on: 786-0 renal
# Assay: NCI-60 one-dose screen, 48 h (100 = growth as untreated, 0 = no growth, -100 = all killed)
# Conditions: 10 µM unless noted
row,Compound,growth
1,COc1ccc(/C=C/C(=O)/C=C(/C=C/c2ccc(OC)c(OC)c2)OB(F)F)cc1OC,12.5% (inactive)
2,COc1cc(/C=C/C(=O)/C=C/c2cc3ccc(Cl)cc3[nH]c2=O)ccc1O,30.8% (inactive)
3,CCCCn1c(=O)c(/C=C/C(=O)/C=C/c2cc3ccccc3n(CCCC)c2=O)cc2ccccc21,-63% (active)
4,COc1ccc(-c2nc(C#N)c(NCC(c3ccco3)N3CCCC3)o2)cc1 (stereo not drawn),34% (inactive)
5,N#C/C(=C/c1ccc(O)c([N+](=O)[O-])c1)c1nc(-c2ccc([N+](=O)[O-])cc2)cs1,51.9% (inactive)
6,C=C1C(=O)O[C@H]2[C@H]1CC/C(COC(=O)CCCCC(=O)OC/C1=C/CC[C@@]3(C)O[C@H]3[C@H]3OC(=O)C(=C)[C@@H]3CC1)=C\CC[C@@]1(C)O[C@@H]21,68% (inactive)
7,CCOC(=O)c1c(C(F)(F)F)n([O-])c2ccc(Cl)cc2[n+]1=O,-73.8% (active)
8,COc1ccc(-c2nc(C#N)c(NCC(c3ccc(Cl)cc3)N3CCCCC3)o2)cc1 (stereo not drawn),92.5% (inactive)
9,O=CN1N=C(c2ccc(Cl)cc2)CC1c1cccc(Nc2ccnc3cc(C(F)(F)F)ccc23)c1 (stereo not drawn),81.5% (inactive)
10,O=C(CCCCCCCCC(=O)Nc1cccc(C2=NCCN2)c1)Nc1cccc(C2=NCCN2)c1,100% (inactive)
11,CCOC(=O)C1CCN(S(=O)(=O)/N=C2/NC(=O)NC2=C(Cl)Cl)CC1,3.63% (active)
12,S=c1ssnc1-c1cc2ccccc2o1,24.1% (inactive)
13,NS(=O)(=O)c1ccc(C2C3=C(CCCC3=O)OC3=C2C(=O)c2ccccc2C3=O)cc1 (stereo not drawn),-90.7% (active)
14,C=C1C(=O)O[C@H]2[C@H]1CCC(/C=N/c1ncc(Br)cc1N)=C\CC[C@@]1(C)O[C@@H]21,-13.9% (active)
15,C#Cc1ccccc1NC(=O)c1sc2nc3c(cc2c1N)CCCCC3,123% (inactive)
16,NS(=O)(=O)c1ccc(-n2nc(-c3ccccc3)ccc2=O)cc1,93.8% (inactive)
17,COc1ccc(-c2nnc(N3CCN(C(=O)CN4CCN(c5ccc(OC)cc5)CC4)CC3)nc2-c2ccc(OC)cc2)cc1,26.3% (inactive)

row,Compound,growth
1,N#Cc1ccc(Oc2ccc3ccc(=O)oc3c2)cc1,95.5% (inactive)
2,CC1CCCN(CCCCCOc2ccc3oc4ccccc4c(=O)c3c2)C1 (stereo not drawn),69.8% (inactive)
3,CS(=O)(=O)O[C@@H]1C(=O)N(c2cc3c4ccccc4ccc3c3ccccc23)[C@H]1c1ccc(F)cn1,26.2% (inactive)
4,C=C1C(=O)O[C@H]2[C@H]1CC/C(C=Nc1c(N)cc(F)cc1Br)=C\CC[C@@]1(C)O[C@@H]21,43.8% (inactive)
5,Cc1ccc(SC2c3ccc(C)cc3Oc3nc(N)c(C#N)c(N)c32)cc1 (stereo not drawn),91.4% (inactive)
6,O=C(Nc1nccs1)c1noc2ccccc12,95.7% (inactive)
7,C=C(C)[C@@H]1CC[C@]2(C(=O)OCCCC[P+](c3ccccc3)(c3ccccc3)c3ccccc3)CC[C@]3(C)[C@H](CC[C@@H]4[C@@]5(C)CC[C@H](OC(=O)C(Cl)Cl)C(C)(C)[C@@H]5CC[C@]43C)[C@@H]12,-77.9% (active)
8,Cc1cc2ccccc2c[n+]1CC(=O)c1ccc(-c2ccccc2)cc1,65.9% (inactive)
9,O=C1Nc2ccc(Cl)cc2/C1=N/c1nc(-c2ccc(F)cc2)cs1,47.3% (inactive)
10,COc1cc(/C=N/Nc2nc(-c3ccc(F)cc3)c(C#N)c(N3CCOCC3)n2)ccc1O,82% (inactive)
11,C=C(C)[C@@H]1CC[C@]2(C(=O)N=C=S)CC[C@]3(C)[C@H](CC[C@@H]4[C@@]5(C)CCC(=O)C(C)(C)[C@@H]5CC[C@]43C)[C@@H]12,37.2% (inactive)
12,CC1(C)[C@@H](O)CC[C@]2(C)[C@H]3CC[C@@H]4[C@H]5[C@H](c6cn(-c7ccccc7)nn6)CC[C@]5(CO)CC[C@@]4(C)[C@]3(C)CC[C@@H]12,91.7% (inactive)
13,COc1cc(/C=C/C(=O)c2ccc(NC(=O)CSc3nnc(-c4cc(OC)c(OC)c(OC)c4)n3-c3ccccc3)cc2)cc(OC)c1OC,-52% (active)
14,O=c1c2ccccc2n(CC(O)CN2CCCC2)c2c(Br)cccc12 (stereo not drawn),98.8% (inactive)
15,COc1cc(-c2cn(-c3ccc(Cl)c(Cl)c3)c(=O)[nH]2)cc(OC)c1OC,14.4% (inactive)
16,COC(=O)c1ccc2c(c1)n(Cc1ccc3ccccc3c1)c[n+]2Cc1ccc2ccccc2c1,70.3% (inactive)
